# BoNT F protease – BoNT/F light chain protease inhibitors, primary screen, biochemical, flow cytometry, MLPCN library; Multiplex microsphere protease cleavage assay; inhibition, % at 10 µM; 360,000 tested, 0.22% active; AID 588497, 2011; in the data active = inhibition above about 35%, passing the limit was not always enough; inconclusive = no clear call, values can overlap the other calls; note: plate controls were buffer without enzyme for full effect and enzyme alone for no effect
# BoNT A protease – BoNT/A light chain protease inhibitors, primary screen, biochemical, flow cytometry, MLPCN library; multiplex microsphere protease substrate cleavage; 360,000 tested, 0.17% active; inhibition, % at 10 µM; note: plate controls were buffer without enzyme for full effect and enzyme alone for no effect
# Mtb FBA inh – Mtb FBA enzyme inhibitors, primary screen, biochemical, fluorescence, strain H37Rv | Fructose-bisphosphate aldolase (Mycobacterium tuberculosis (strain ATCC 25618 / H37Rv)), … | purified M. tuberculosis FBA, fluorescence read-out | inhibition, % at 1 µM | 360,000 tested, 2.3% active | AID 588726, 2011; in the data active = inhibition above about 27%;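 note: 0% = vehicle and 100% = reference inhibitor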
# Target sequence (P9WQA3 whole entry, looked up): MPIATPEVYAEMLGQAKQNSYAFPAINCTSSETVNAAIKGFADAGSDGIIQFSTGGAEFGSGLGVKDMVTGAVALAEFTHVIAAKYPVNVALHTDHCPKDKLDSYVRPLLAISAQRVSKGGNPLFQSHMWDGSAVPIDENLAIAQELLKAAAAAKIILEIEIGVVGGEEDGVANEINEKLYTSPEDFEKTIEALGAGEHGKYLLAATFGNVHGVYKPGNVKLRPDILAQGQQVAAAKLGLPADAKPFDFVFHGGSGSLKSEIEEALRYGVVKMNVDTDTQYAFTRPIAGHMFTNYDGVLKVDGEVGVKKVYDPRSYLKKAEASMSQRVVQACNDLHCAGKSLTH
# Bead autofluor – flagged as autofluorescent in microsphere protease counterscreen. compound autofluorescence counterscreen, microsphere flow cytometry; hits give high values. fluorescence intensity (concentration not given with the values). 360,000 tested, 3.1% active. AID 624483; in the data active = fluorescence intensity above about 16000; inconclusive = no clear call, values can overlap the other calls
# Anthrax LF inh2 – Bacillus anthracis LF protease inhibitors, primary screen, biochemical, multiplex microsphere, MLPCN library | Lethal factor (Bacillus anthracis), P15917 | multiplex microsphere protease cleavage assay | inhibition, % at 10 µM | 360,000 tested, 0.12% active; note: plate controls were buffer without enzyme for full effect and enzyme alone for no effect
# GDH-TPI counter-1 – GDH-TPI coupling enzyme inhibitors, primary screen, artefact control for M. tuberculosis FBA inhibitor project, biochemical, absorbance, full deck; GDH-TPI coupled enzyme counterscreen, NADH absorbance; 360,000 tested, 1.2% active; inhibition, % at 4.8 µM; in the data active = inhibition above about 30%;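 note: 0% = DMSO wells and 100% = wells lacking the enzyme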
# Mtb FBA confirm – M. tuberculosis aldolase blockers, biochemical, fluorescence, strain H37Rv, confirmation; shares compounds with Mtb FBA inh; purified M. tuberculosis FBA, fluorescence read-out; inhibition, % at 1 µM; 5,600 tested, 78% active; in the data active = inhibition above about 27%;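 note: 0% = vehicle wells and 100% = reference inhibitor wells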
# GDH-TPI counter-2 – GDH-TPI coupling enzyme inhibitors, artefact control for M. tuberculosis FBA inhibitor project, biochemical, fluorescence, high throughput | shares compounds with Mtb FBA inh | AID 652141, 2013 | inhibition, % at 1 µM | 5,600 tested, 81% active | GDH-TPI coupled enzyme counterscreen; in the data active = inhibition above about 10%
# The depositor's hits bear a star; ? = inconclusive; . = no result given; + = active, no number; ! = a repeat was not active. Shown are actives, neighbours in structure and some others; about 6.7% of the full set was active somewhere. Cut-off read from the data, not from the text of the source, unless noted: active = inhibition above about 30%; inconclusive = no clear call, values can overlap the other calls; inactive = below that.
SMILES,BoNT F protease,BoNT A protease,Mtb FBA inh,Bead autofluor,Anthrax LF inh2,GDH-TPI counter-1,Mtb FBA confirm,GDH-TPI counter-2
COc1cccc2[nH]c(=O)c(-c3ccccc3)cc12,-12,-2,71*,3813,9,9,47*,39*
Cc1c(NC(=O)Nc2ccc(C(C)C)cc2)c(=O)n(-c2ccccc2)n1C,5,0,2,5458,-3,4,.,.
CCN(CC)C(=O)CN(C#N)c1nc(OC)nc(N(C)C)n1,-5,1,-3,9104,0,-5,.,.
COc1cccc(N2CCN(C(=O)c3ccc(CS(=O)c4ccccc4C)o3)CC2)c1 (stereo unspecified),.,.,26,.,.,-3,.,.
COc1ccc2oc(C(=O)OCC(=O)N(CCC#N)c3ccccc3)c(C)c2c1,5,4,39*,5272,-1,-1,1,-5
COc1cc(-c2cc(-c3ccc(N)cc3)[nH]c(=O)c2C#N)cc(OC)c1OC,22,-1,3,5251,-8,23,.,.
CCOc1ccc(Br)cc1S(=O)(=O)N1CC(C)OC(C)C1 (stereo unspecified),21,12,0,15484,-21,5,.,.
CCOC(=O)c1sc(C)c2c1NC1(CCCCC1)NC2=O,-2,0,32*,10266,2,3,110*,104*
O=C(NC1CCCC1)c1cc2c(ccc3ccccc32)o1,-7,0,40*,2891,-1,-3,107*,80*
COc1ccccc1OCc1nc(C#N)c(NCc2ccco2)o1,29,1,3,4324,2,1,.,.
COc1ccc2nc(CC(C)(C)CC(=O)O)c[n+]([O-])c2c1,.,.,64*,.,.,9,+,+
Cc1ccc(-c2nc(NCCCN(C)C)c3ccccc3n2)cc1,1,0,-1,4020,-6,0,.,.
CN(C)c1ccc(-c2ccnc3c2CC(C)(C(=O)NCCc2ccccc2)O3)cc1 (stereo unspecified),-2,0,47*,3591,-4,15,109*,73*
O=C1c2cccnc2C(=O)N1c1cccc([N+](=O)[O-])c1,10,-5,0,3326,4,6,.,.
Cc1cccn2c(=O)c3cc(C#N)c(=N)n(CCCN4CCOCC4)c3nc12,-2,0,62*,3249,-6,2,+,+
O=c1[nH]c2ccccc2c2nc3ccccn3c12,-8,0,3,6209,-12,5,.,.
CCN1C(=O)c2cccc3c(S(=O)(=O)N4CCNCC4)ccc1c23,2,3,28*,5452,2,21,73*,65*
Cc1cc2[nH]c(=O)c(=O)[nH]c2cc1S(=O)(=O)NCc1ccccc1,2,2,33*,4865,1,7,72*,65*
Cc1ccc(C)c(NC(=O)CSc2nc3nc(-c4cccs4)cc(C(F)(F)F)c3c(=O)[nH]2)c1,0,-1,44*,4477,-4,5,86*,82*
COc1ccc2nc3oc(C(=O)NCc4cccs4)cc3cc2c1,3,0,32*,3297,0,24,2,-4
Cc1c(OC(C)C(=O)O)ccc2c(-c3ccccc3)cc(=O)oc12 (stereo unspecified),2,0,35*,3539,8,19,55*,39*
CC1(C)c2[nH]c3ccccc3c2C[C@@H]2C(=O)N(Cc3ccco3)C(=O)N21,-6,0,3,2905,-6,4,.,.
COc1ccc2nc(-c3ccccc3)cc(C(=O)OCC(=O)N3CC(C)OC(C)C3)c2c1 (stereo unspecified),-7,3,110*,2926,1,10,38*,30*
O=C(c1c(F)cccc1F)N1CCCC(c2nc(-c3ccc(Cl)cc3)no2)C1 (stereo unspecified),?,4,2,3848,-7,-11,.,.
Cc1ccc(-c2cc[n+](Cc3ccccc3)cc2)cc1,0,0,67*,4009,-1,10,+,+
SMILES,BoNT F protease,BoNT A protease,Mtb FBA inh,Bead autofluor,Anthrax LF inh2,GDH-TPI counter-1,Mtb FBA confirm,GDH-TPI counter-2
N#Cc1nc(-c2ccco2)oc1NCc1ccco1,-7,0,40*,5739,-5,13,172*,176*
Cc1ccc(CCNC(=O)C2CCCN(S(=O)(=O)c3cccc4nsnc34)C2)cc1 (stereo unspecified),10,0,1,4888,0,8,.,.
CCN(C(=S)Nc1cccnc1)c1cccc2ccccc12,-2,-1,49*,3500,0,5,148*,128*
COc1ccc(-n2c(C)nnc2SCC(=O)NC2CC2)cc1,18,-2,92*,3106,-4,-3,42*,34*
Cc1cccn2c(=O)c3cc(C(N)=S)c(=N)n(CCCN4CCOCC4)c3nc12,-70,11,57*,3467,-30,-1,56*,55*
CCC1(C)Cc2ccccc2-c2c1c(=O)n(-c1ccc(C)cc1)c1nnnn21 (stereo unspecified),-14,-1,5,3260,-3,2,.,.
COc1cccc(C(=O)Nc2ccc(S(=O)(=O)Nc3onc(C)c3C)cc2)c1,-9,0,-1,10248,4,5,.,.
COc1ccc(C2CC(=O)C3=C(C2)Nc2ncnn2C3c2ccccc2)cc1 (stereo unspecified),-6,0,5,2509,0,7,.,.
O=C(O)c1ccc(Cn2ccc3ccccc32)o1,?,?,1,4333,-12,10,.,.
COc1ccc(C)cc1S(=O)(=O)N1CCCCCC1,-2,0,-3,4267,-2,-2,.,.
C=CCn1c(SCC(=O)N2CCOCC2)nc(O)cc1=O,?,1,-5,2875,5,-3,.,.
CCN(CC)S(=O)(=O)c1ccc(OCCNS(C)(=O)=O)cc1,-8,0,11,4519,5,2,.,.
CCCC(=O)Nc1ccc2oc(-c3cccnc3)nc2c1,0,-1,74*,4210,-4,3,169*,138*
O=S(=O)(O)c1cc(O)c2cc(Nc3ccccc3)ccc2c1,-8,-2,48*,3939,-9,17,91*,98*

# From PubChem BioAssay
